Source: PubChem BioAssay
Only a selection was taken, and hits are over-represented in it overall.
Mtb RmlCD inh = M. tuberculosis RmlC/RmlD inhibition; 0.03% of 160,000 active; P9WH09+P9WH11; inhibition, % at 3.6 µM; RmlC+RmlD coupled enzyme assay, percent inhibition; primary screen in compound mixtures; in the data active = inhibition mostly above about 34%, no sharp cut-off
Target sequence (P9WH09 whole entry, looked up): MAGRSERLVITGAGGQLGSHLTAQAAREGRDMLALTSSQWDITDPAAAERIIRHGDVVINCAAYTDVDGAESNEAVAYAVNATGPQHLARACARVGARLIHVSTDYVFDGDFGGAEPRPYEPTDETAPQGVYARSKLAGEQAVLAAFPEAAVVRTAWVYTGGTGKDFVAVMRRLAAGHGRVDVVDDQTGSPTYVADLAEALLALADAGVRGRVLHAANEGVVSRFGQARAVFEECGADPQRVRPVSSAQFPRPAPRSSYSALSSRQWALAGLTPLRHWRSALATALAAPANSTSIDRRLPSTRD
Target sequence (P9WH11 whole entry, looked up): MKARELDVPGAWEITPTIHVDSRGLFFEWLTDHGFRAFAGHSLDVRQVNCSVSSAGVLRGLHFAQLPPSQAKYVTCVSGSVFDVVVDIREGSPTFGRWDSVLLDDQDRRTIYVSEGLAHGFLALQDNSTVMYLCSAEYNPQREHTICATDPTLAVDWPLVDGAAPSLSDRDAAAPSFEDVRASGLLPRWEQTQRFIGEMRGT
YopH inh = inhibitors of Yersinia enterocolitica YopH tyrosine phosphatase; 0.16% of 140,000 active; fluorescence Ex485/Em525; AID 898; inhibition, % (test concentration not listed); in the data active = inhibition above about 50%
Large screens that a line does not name were inactive.

O=C(O[C@@H]1OC2COC(=O)c3cc(O)c(O)c(O)c3-c3c(cc(O)c(O)c3O)C(=O)O[C@@H]([C@H]1O)[C@@H]2O)c1cc(O)c(O)c(O)c1	YopH inh 54.1 (no result: Mtb RmlCD inh)
Cc1cc(C(=O)OCC(=O)NC2CCS(=O)(=O)C2)c2ccccc2n1 (stereo not drawn)	none (no result: YopH inh)
N#C/C(=C\c1cccnc1)c1nc2ccccc2[nH]1	none (no result: YopH inh)
O=c1oc2c(CN3CCOCC3)c(O)ccc2c2ccccc12	none (no result: Mtb RmlCD inh)
CC(=O)Nc1nonc1NC(C)=O	none
COCCCNC(=O)CCCOc1ccccc1	none (no result: Mtb RmlCD inh)
Cc1c(N2C(=O)c3cccc4cccc(c34)C2=O)cnn1C	none (no result: YopH inh)
CCOC(=O)c1c2c(n(C)c1C)C(=O)C(=O)c1ccc(Br)cc1-2	YopH inh 88.5 (no result: Mtb RmlCD inh)
O=C1CC(N(O)c2ccccc2)C(=O)N1c1cc(Cl)cc(Cl)c1 (stereo not drawn)	none
O=C(Oc1coc(CSc2ncccn2)cc1=O)c1ccccc1[N+](=O)[O-]	none (no result: YopH inh)
Cc1cccc(NC(=O)c2nc[nH]c2C(=O)N[C@@H](Cc2ccccc2)C(=O)OCc2ccccc2)c1	none (no result: YopH inh)
O=C(CN1C(=O)C2CC=CCC2C1=O)Nc1nnc(SCc2ccc(Cl)cc2)s1 (stereo not drawn)	YopH inh 76
COC(=O)Cc1c(C)c2cc(Cl)c(OC(=O)c3ccco3)cc2oc1=O	none
CCN(CC)c1ccc(NC(=O)c2cc(OC)cc(OC)c2)c(C)c1	none
CCOc1ccc(C/C(O)=C2\C(=O)CC(C)(C)CC2=NCC(=O)O)cc1OCC	none (no result: YopH inh)
CCCCOCCCn1c(-c2ccco2)nc2nc3ccccc3nc21	Mtb RmlCD inh 57
O=C1C(N2CCOCC2)=C(n2nnc3ccccc32)C(=O)c2ccccc21	YopH inh 68.7 (no result: Mtb RmlCD inh)
NS(=O)(=O)c1ccc(CNC(=O)Cc2c(F)cccc2Cl)cc1	none (no result: YopH inh)
Cc1c(CN(C)C)c2c(n1C)C(=O)c1ccc(Br)cc1-2	none
O=S(=O)(c1cccc(F)c1)N1CCc2sccc2C1c1ccc(OC(F)(F)F)cc1 (stereo not drawn)	none (no result: YopH inh)
O=C1NCCCC2c3c(cc(Br)c(O)c3Br)OC12N1CCOCC1 (stereo not drawn)	none
CN(C(=O)Nc1ccccc1)C1CCS(=O)(=O)C1 (stereo not drawn)	none (no result: Mtb RmlCD inh)
O=C(NC(C(=O)O)c1ccccc1)c1ccc(S(=O)(=O)N2CCOCC2)cc1 (stereo not drawn)	YopH inh 50.3
COC(=O)Cc1cnc(NC(=O)C2C3CCC(C3)C2C(=O)O)s1 (stereo not drawn)	YopH inh 50.9
Nc1c(NCCC2=CCCCC2)c(=O)[nH]c(=O)n1Cc1ccccc1	none (no result: Mtb RmlCD inh)
OCC(CO)(CO)N=Cc1c(O)ccc2ccccc12	none
CC(C)(C)c1ccc(NC(=O)COC(=O)c2ccc([N+](=O)[O-])s2)cc1	none
CCO/C=C1/C(=O)N(c2ccc(OC)cc2)C(=O)c2ccccc21	none (no result: YopH inh)
Cc1cccc(OCCCCc2c(C)n[nH]c2C)c1	YopH inh 70.2
Nc1c(NCc2ccccc2F)c(=O)[nH]c(=O)n1Cc1ccccc1	YopH inh 64.0
COc1ccc(CCN2C(=O)c3ccncc3C2=O)cc1OC	YopH inh 51.5
COC(=O)c1cc(=O)c2cccc(OC)c2[nH]1	Mtb RmlCD inh 62.4 (no result: YopH inh)
COCCn1c(N/N=C(C)/C=C/c2ccccc2)nc2c1c(=O)[nH]c(=O)n2C	none (no result: YopH inh)
CCN(CC)c1ccc(NC(=O)c2cccc(OC)c2)c(C)c1	YopH inh 50.7
O=C1C(=O)c2cccc3cccc1c23	none
C=CCN(C(=O)c1ccccn1)C(C(=O)NCc1ccccc1)c1ccccc1F (stereo not drawn)	none (no result: YopH inh)
COc1ccc(-c2cc(C(F)(F)F)n3nc(C(=O)Nc4cc(C)on4)cc3n2)cc1OC	none
O=C(NCC1CCCO1)c1coc2nc3ccccc3nc12 (stereo not drawn)	none
CCC(=O)N(C1=C(NC)C(=O)c2ccccc2C1=O)C(C)C	none (no result: YopH inh)
CCOC(=O)COc1cc(=O)n(CC)c2ccccc12	YopH inh 51.9
O=C(NCc1ccco1)C1CCCN(S(=O)(=O)Cc2ccccc2)C1 (stereo not drawn)	none (no result: Mtb RmlCD inh)
COc1cc(NCCCCCCCN)c2ncccc2c1	YopH inh 52 (no result: Mtb RmlCD inh)
O=C(NC(=S)N1CCN(C(c2ccccc2)c2ccccc2)CC1)c1ccc(S(=O)(=O)N2CCOCC2)cc1	none
CCOC(=O)N1CCN(C(=O)CSCc2ccccc2Cl)CC1	none (no result: Mtb RmlCD inh)
N#Cc1c(N)nc2c(c1-c1ccccc1)CCC2	none (no result: YopH inh)
N#C/C(=C\c1ccncc1)c1nc2ccccc2[nH]1	Mtb RmlCD inh 34 (no result: YopH inh)
CCOC(=O)N1CCN(C(=O)Cn2c(C)cc3ccccc3c2=O)CC1	YopH inh 55
O=C(NC(=S)N1CCN(C/C=C/c2ccccc2)CC1)c1ccc(Cl)nc1	none (no result: YopH inh)
S=C(NCCc1ccccc1)NC1CC2CCC(C1)N2Cc1ccccc1 (stereo not drawn)	none (no result: YopH inh)
Cc1c(Cl)cn2c(=O)cc(CN3CCN(c4ccc(F)cc4)CC3)nc2c1Cl	none (no result: YopH inh)
